The campaign covered roughly 16,000 compounds. About 4,000 (25%) were called active. Another 26% or so got no clear call; they are omitted. Calls follow the shape of the dose curve; as a rule, active = well fitted curve in the direction sought with a large enough effect; inconclusive = small, poorly fitted or top-dose-only effect, or effect the other way; inactive = no such curve, though single readings can be large or run the other way. The list is a sample of the results.
% is scaled to controls: 0 for no effect and ±100 for the full control effect.

For the test, the target named is Cytochrome P450 2C9 (Homo sapiens) (UniProt P11712). The test is described as follows: Cytochrome panel assay with activity outcomes. The settings on record: recombinant CYP, pro-luciferin dealkylation, luminescence, p450-cyp2c9; series mostly up to 57.1 µM; activity, negative = inhibition: at the top concentration.
Cytochrome P450 2C9 (Homo sapiens), sequence (P11712 whole entry, looked up): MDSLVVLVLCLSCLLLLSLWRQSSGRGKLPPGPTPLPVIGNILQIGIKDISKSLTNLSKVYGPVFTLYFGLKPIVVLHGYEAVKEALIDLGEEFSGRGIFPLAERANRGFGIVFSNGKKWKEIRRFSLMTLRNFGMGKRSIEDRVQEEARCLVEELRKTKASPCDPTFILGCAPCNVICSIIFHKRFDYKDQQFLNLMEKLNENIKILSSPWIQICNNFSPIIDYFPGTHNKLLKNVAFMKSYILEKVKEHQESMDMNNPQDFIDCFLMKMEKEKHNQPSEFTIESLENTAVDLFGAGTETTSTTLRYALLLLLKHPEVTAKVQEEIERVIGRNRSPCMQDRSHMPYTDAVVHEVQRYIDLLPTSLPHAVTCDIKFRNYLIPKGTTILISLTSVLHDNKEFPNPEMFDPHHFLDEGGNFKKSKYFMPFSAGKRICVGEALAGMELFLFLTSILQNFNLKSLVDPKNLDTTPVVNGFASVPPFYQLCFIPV
Take `CN1CC[C@@]2(CCN3CCc4c(oc5ccccc45)[C@@H]3C2)N(C)C1=O`: the “activity, negative = inhibition” value is -13.3% (inactive).
Still for that read-out and setting: under `Cc1nc(N=Nc2cc(S(=O)(=O)O)ccc2S(=O)(=O)O)c(COP(=O)(O)O)c(C=O)c1O` stands 13.1% (inactive); under `COc1ccc(CNc2ncncc2-c2cccc(NS(C)(=O)=O)c2)c(OC)c1`, -18.5% [at 2.29 µM] (inactive).
On to `Cc1ncc([N+](=O)[O-])n1CC(=O)NCc1ccccc1`, for which the “activity, negative = inhibition” value is -11.2% (inactive).
Consider `COC(=O)[C@](C)(N)Cc1ccc(O)cc1`, for which the “activity, negative = inhibition” value was 20% (inactive).
Same read-out and setting: under `NC(=O)[C@@H]1CCCN1Cc1ccc2c(c1)OCO2` stands -2.9% [at 11.4 µM] (inactive); under `C#CCCCO/N=C1/C[C@@H](O)[C@@H](O)[C@@H]2[C@@H]3C(=O)N(CCC(=O)OCC)C(=O)[C@H]3CC[C@H]12`, 12.8% [at 11.4 µM] (inactive).
On the same count and under the same terms, to `Cn1cccc1C(=O)N1CCC2(CC1)CCN(c1ccccc1)CC2` belongs 10.5% (inactive); to `C[C@@H]1/C=C\CC(=O)OC[C@H]2O[C@@H](C=C[C@@H]2O)[C@H](C)/C=C\CC(=O)OC1`, -2.72% [at 11.4 µM] (inactive).
Take `COc1cc(-c2nnc(COC(=O)c3c4c(nc5ccccc35)CCCC4)o2)cc(OC)c1OC`: the AC50 is 2 µM (active).
The same measure, in the same setting: to `CCCc1nc2ccccc2c(C(=O)OCC(=O)Nc2cccc(S(=O)(=O)N3CCOCC3)c2)c1CC` belongs 14.1 µM (active).
For the molecule `CCCCCCC(C)n1cc(C(C)=O)c(=O)[nH]c1=O` (stereo not given), the “activity, negative = inhibition” value is -56.9% (inactive).
On the same count and under the same terms, to `COc1cc(C(=O)Nc2ccc3c(c2)OCCO3)c(-n2cnnn2)cc1OC` belongs -8.95% (inactive).
As to `CC(=O)N(/N=C1\Sc2ccccc2C1=O)c1ccccc1C`, the AC50 was 14.1 µM (active).
Consider `N#Cc1c(N)nc2c(c1-c1cccc(O)c1)CCCCCC2`, for which the AC50 was 8.91 µM (active).
Consider `Cc1ccc([N+](=O)[O-])cc1NC(=S)NC(=O)C(C)(C)C`, for which the AC50 is 0.708 µM (active).
With `CCCc1cc2c(n1Cc1ccc(OC)cc1)C(C)C1CN(C(=O)c3ccccc3)C(C)(C(=O)OC)C21` (stereo not given), the half-maximal activity concentration (AC50) is 12.6 µM (active).
For the molecule `Cc1c(C=O)c2ccccn2c1C(=O)c1ccncc1`, the AC50 was 7.94 µM (active).
Consider `Cc1cc(S(=O)(=O)NCCCN2CCOCC2)ccc1F`, for which the “activity, negative = inhibition” value was -0.482% (inactive).
For `COc1ccc2nc(SCC(=O)NN)cc(C)c2c1`, the “activity, negative = inhibition” value was 12.8% (inactive).
Turning to `NC(=O)CNCCC(c1ccccc1)c1ccccc1`, the “activity, negative = inhibition” value is 14.6% (inactive).
Consider `COc1ccccc1N1CCN(CCN(C(=O)C2CCCCC2)c2ccccn2)CC1`, for which the “activity, negative = inhibition” value was -3.2% (inactive).
Turning to `Clc1ccccc1NN(Cc1ccncc1)c1ccccc1Cl`, the AC50 was 1.58 µM (active).
In the case of `CC1(C)SC(=S)N(NC(=O)Nc2ccccc2)C1N(O)C(=O)Nc1ccccc1` (stereo not given), the AC50 was 10 µM (active).
As for `COc1cc(NC(=S)Nc2ccc(S(=O)(=O)N3CCOCC3)cc2)cc(OC)c1OC`, the AC50 was 15.8 µM (active).
Turning to `Clc1ccccc1-c1ccc2ncnc(N3CCNCC3)c2c1`, the activity, negative = inhibition is -9.02% [at 2.29 µM] (inactive).
Consider `COc1ccc(CNc2cc(-c3ccoc3)ncn2)c(OC)c1`, for which the “activity, negative = inhibition” value was 3.4% [at 2.29 µM] (inactive).
Turning to `CN=C(NC#N)Nc1ccc(C2=NNC(=O)C[C@@H]2C)cc1`, the “activity, negative = inhibition” value was -11.9% (inactive).
Turning to `Nc1ncnc2c1ncn2CCCCC(=O)O`, the activity, negative = inhibition is 9.41% [at 11.4 µM] (inactive).
On the same count and under the same terms, under `O=C(N/N=C/c1ccc(Cl)cc1Cl)Nc1ccccc1` stands -15.9% (inactive).
`NCCc1nc(-c2nc(C(=O)O)cs2)cs1`: the “activity, negative = inhibition” value was -10.5% [at 11.4 µM] (inactive).
On the same count and under the same terms, to `CCOC(=O)C1=C(N)Oc2ccc(Br)cc2[C@@H]1[C@@H](C#N)C(=O)OCC` belongs 4.51% (inactive).
Regarding `COc1ccccc1CC(=N)N1C[C@@H]2C(=O)CCC(c3ccccc3)(c3ccccc3)[C@@H]2C1`, the “activity, negative = inhibition” value is 1.86% (inactive).
`COc1ccccc1CC(=O)Nc1cc2oc3ccccc3c2cc1OC`: the AC50 is 3.98 µM (active).
Still for that read-out and setting: under `O=c1c(-c2cccs2)nc2cnc(N3CCNCC3)nc2n1Cc1cccs1` stands 12.6 µM (active).
Turning to `O=c1c(-c2ccc(F)c(F)c2)nc2cncnc2n1C1CC1`, the “activity, negative = inhibition” value is 12.8% (inactive).
The same measure, in the same setting: to `CSCC[C@@H]1NC(=O)C/C=C\[C@@H](C)COC(=O)[C@@H](C)COC1=O` belongs 14.5% [at 11.4 µM] (inactive).
Regarding `Cc1[nH]c2ccccc2c1CCNC(=O)c1ccc2c(c1[N+](=O)[O-])C(=O)c1ccccc1C2=O`, the “activity, negative = inhibition” value is -4.48% (inactive).
For the molecule `Cn1cccc1C(=O)N1CCC2(CC1)CCN(c1ccncc1)CC2`, the “activity, negative = inhibition” value is -17.9% (inactive).
On the same count and under the same terms, to `Cc1ccc(C(=O)NCCNC(=O)CN2CCOCC2)cc1` belongs -18.5% (inactive).
For the molecule `Cn1c(=O)n(C)c2cc(S(=O)(=O)O)ccc21`, the “activity, negative = inhibition” value was 16.7% (inactive).
For the molecule `CC(C)CN1CCCC2(CCN(C(=O)c3cccc(F)c3)CC2)C1`, the “activity, negative = inhibition” value is -4.81% (inactive).
Regarding `CN1C(=O)/C(=N\OC(=O)c2cccc3ccccc23)c2ccccc21`, the AC50 is 2.82 µM (active).
The same measure, in the same setting: under `COc1ccc(-c2ccc(=O)n(CC(=O)Nc3nnc(C(C)C)s3)n2)cc1OC` stands 14.1 µM (active).
With `CCCNC(=O)Cn1cnc2sc(C(=O)Nc3ccc4c(c3)OCO4)c(C)c2c1=O`, the AC50 was 1.12 µM (active).
With `O=C(COC(=O)COc1ccccc1)Nc1ccc(OC(F)(F)F)cc1`, the “activity, negative = inhibition” value is -22.1% (inactive).
Turning to `CSC1=N/C(=C\c2ccc(Br)o2)C(=O)S1`, the AC50 was 39.8 µM (active).
`O=S(=O)(c1ccccc1)N1CCC2(CCCN(c3ccccc3)C2)CC1`: the AC50 was 1.26 µM (active).
For the molecule `C=CCNC(=O)/C(=C\C=C\c1ccccc1)NC(=O)c1ccc(OCCCC)cc1`, the AC50 is 12.6 µM (active).
On to `CC(C)(C)c1ccc(C(=O)NCc2ccc(Cl)cc2)cc1`, for which the “activity, negative = inhibition” value is 9% (inactive).
For `CCN(CC)C(=O)CSc1nc2ccc(NC(=O)CSc3nnc(COc4ccccc4C)n3C)cc2s1`, the AC50 was 1.58 µM (active).
As to `NC(=O)c1ccc(-c2nc(-c3ccc4c(c3)OCO4)c(-c3ccccn3)[nH]2)cc1`, the “activity, negative = inhibition” value is -18.5% (inactive).
Same read-out and setting: under `Cc1nn2c(C)nc3sc4c(c3c2nc1=O)CC(C)(C)OC4` stands -21% (inactive); under `c1ccc(-c2cccc(N3CCC4(CCNCC4)CC3)c2)cc1`, -3.68% (inactive).
The same measure, in the same setting: under `Cn1ncc2c(Cl)ncnc21` stands 0.147% [at 11.4 µM] (inactive).
Regarding `COCCn1c(=O)cnc2cnc(Oc3ccccc3)nc21`, the “activity, negative = inhibition” value is -24.6% (inactive).
Same read-out and setting: under `CCSc1nc2c(c(=O)[nH]1)C(c1ccccn1)C1=C(CC(C)(C)CC1=O)N2` (stereo not given) stands -6.53% (inactive); under `CCn1c(=O)[nH]c2cc(Cl)c(Cl)cc21`, 7.2% (inactive).
Take `CC(=O)NC(NC(C)=O)c1ccc(Br)cc1`: the “activity, negative = inhibition” value was -4.71% (inactive).
As to `CCN(CC)S(=O)(=O)N1CCC(C(=O)NCc2ccc(C)cc2)CC1`, the “activity, negative = inhibition” value is -7.02% (inactive).
For `Cn1cc(-c2nc3cnc(Oc4ccccc4)nc3n(C)c2=O)c2ccccc21`, the “activity, negative = inhibition” value was 9.76% (inactive).
Regarding `CN(C)CCCNc1ncnc2nc[nH]c12`, the activity, negative = inhibition was 3.87% [at 11.4 µM] (inactive).
Same read-out and setting: to `Oc1ccccc1CNCc1ccccc1O` belongs -4.69% [at 11.4 µM] (inactive).
For the molecule `COc1cccc(-c2nc(NCCNC(C)=O)c3ccccc3n2)c1`, the activity, negative = inhibition is 22.4% [at 2.29 µM] (inactive).
In the case of `CSc1nc(NC2CCCC2)c([N+](=O)[O-])c(NC2CCCC2)n1`, the AC50 was 2 µM (active).
`CCn1c2ccccc2c2cc(N=C3SC(CC(=O)Nc4ccccc4)C(=O)N3C)ccc21` (stereo not given): the AC50 was 0.126 µM (active).
With `Cc1ccc(S(=O)(=O)N(CC(=O)NCCC2=CCCCC2)Cc2ccccc2F)cc1`, the half-maximal activity concentration (AC50) was 7.08 µM (active).
As to `O=C(Cc1ccc(Cl)cc1)Nc1cccc(-c2nnc(-c3ccco3)o2)c1`, the AC50 is 0.178 µM (active).
The same measure, in the same setting: under `CCCCSC(=S)N(C)C1CCS(=O)(=O)C1` (stereo not given) stands 17.8 µM (active).
Still for that read-out and setting: to `CCSc1nnc(NC(=O)C(C(F)(F)F)C(F)(F)F)s1` belongs 7.94 µM (active).

As a reminder, the AC50 is the concentration at which the activity in the assay is half-maximal.

The record behind these values is PubChem BioAssay AID1851 (National Center for Advancing Translational Sciences (NCATS), 2009).
